Screening data (PubChem)
Most compounds without a hit are left out; they make up all but 1.8% or so of the library.
GRK2 aptamer HTS: human GRK2 inhibition via aptamer displacement | bead flow cytometry, FAM-aptamer displacement from GRK2 | inhibition of aptamer binding, % at 10 µM | 330,000 compounds, 0.59% hits;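 active = inhibition of aptamer binding above 40%, roughly 3 SD of noise, on plates passing a quality check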;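 note: median bead fluorescence of bound FAM aptamer so fluorescent compounds give negative values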
DSG3 Ab inh: human desmoglein-3 autoantibody binding inhibition; P32926; DSG3-coupled beads, scFv-anti-DSG3-GFP binding, flow cytometry; active compounds read low; binding (percent of control), % at 10 µM; 310,000 compounds, 0.48% hits; AID 588358;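 active = binding more than 3 SD below its plate's average and above zero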;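 note: hits lower antibody fragment binding to DSG3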
VLA-4 inh: inhibition in a human VLA-4 binding assay; P13612; 330,000 compounds, 0.2% hits; inhibition, % (about 7 µM as worked out from the volumes in the protocol); VLA-4 expressing cells, ligand binding flow cytometry; AID 2557
PKD1 inh: blocks activity of human protein kinase D1; Q15139; PKD1 kinase fluorescence polarization assay; 200,000 compounds, 0.056% hits; inhibition, % (no concentration beside the values)
Target sequence (Q15139 whole entry, looked up): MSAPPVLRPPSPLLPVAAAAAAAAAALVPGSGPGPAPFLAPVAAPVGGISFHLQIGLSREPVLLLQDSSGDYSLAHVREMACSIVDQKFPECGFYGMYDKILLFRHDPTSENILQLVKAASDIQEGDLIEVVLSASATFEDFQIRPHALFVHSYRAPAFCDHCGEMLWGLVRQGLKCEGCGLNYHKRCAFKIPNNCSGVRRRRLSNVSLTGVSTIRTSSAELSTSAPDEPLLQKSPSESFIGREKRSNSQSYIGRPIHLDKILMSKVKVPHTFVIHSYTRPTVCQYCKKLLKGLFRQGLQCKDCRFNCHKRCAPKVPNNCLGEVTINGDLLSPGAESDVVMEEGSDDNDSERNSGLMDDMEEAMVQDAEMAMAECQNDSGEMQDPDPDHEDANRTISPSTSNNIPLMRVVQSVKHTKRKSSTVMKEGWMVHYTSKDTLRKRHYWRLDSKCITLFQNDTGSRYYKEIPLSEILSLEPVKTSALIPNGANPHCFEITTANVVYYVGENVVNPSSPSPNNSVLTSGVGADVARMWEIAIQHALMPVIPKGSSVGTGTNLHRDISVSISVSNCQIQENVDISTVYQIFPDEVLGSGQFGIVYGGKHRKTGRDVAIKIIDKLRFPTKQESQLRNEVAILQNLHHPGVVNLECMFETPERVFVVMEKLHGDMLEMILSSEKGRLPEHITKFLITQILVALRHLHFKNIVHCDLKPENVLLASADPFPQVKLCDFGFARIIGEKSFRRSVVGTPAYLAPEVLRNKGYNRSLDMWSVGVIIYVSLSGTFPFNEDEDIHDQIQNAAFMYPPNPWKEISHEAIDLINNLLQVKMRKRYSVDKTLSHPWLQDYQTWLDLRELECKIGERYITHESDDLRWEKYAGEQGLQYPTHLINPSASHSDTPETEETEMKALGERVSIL
LANA-H2A inh: blocks KSHV LANA binding to histone H2A/H2B; Q9QR71; cell-free LANA-H2A/H2B peptide, fluorescence polarization; inhibition, % (no concentration beside the values); 320,000 compounds, 0.6% hits; AID 2629; in the data active = inhibition mostly above about 10%, no sharp cut-off; inactive = mostly below about 6.7%
HDAC3 inhib: blocks human histone deacetylase 3; O15379; recombinant HDAC3, fluorogenic peptide/trypsin coupled, fluorescence; inhibition, % at 8.3 µM; 320,000 compounds, 0.15% hits; AID 2718; in the data active = inhibition above about 26%, passing the limit was not always enough
Numbers stand for hits; – = inactive; ? = inconclusive; · = not tested or not shown; + = active, no number. Cut-off read from the data, not from the text of the source, unless noted: active = inhibition above about 50%; inactive = the rest.

SMILES	GRK2 aptamer HTS	DSG3 Ab inh	VLA-4 inh	PKD1 inh	LANA-H2A inh	HDAC3 inhib
O=C(CCCC(=O)NN=Cc1ccccc1Cl)NN=Cc1ccccc1Cl	·	–	·	·	·	·
Cc1cccc(S(=O)(=O)c2c(N)n(/N=C/c3ccccc3)c3nc4ccccc4nc23)c1	–	89.4	–	–	–	–
CCOC(=O)c1ccc(-c2nnc(-c3ccc(Cl)cc3Cl)o2)cc1	–	93	–	–	–	–
COCCNC(=O)c1c[nH]c2ccc(S(=O)(=O)N3CCc4ccccc43)cc2c1=O	–	–	–	–	–	–
O=C(O)C1Nc2ccc(Br)cc2C2C=CCC12 (centres undefined)	77	–	–	·	–	–
CN1C(=O)C(O)(CC(=O)c2ccccc2O)c2cc(Br)ccc21 (centres undefined)	–	–	–	–	47	–
O=C(Nc1ccccc1O)c1ccc(Cl)cc1	–	·	–	–	–	90.7
NS(=O)(=O)c1ccc(CCNc2ncnc3c2c(-c2ccccc2)cn3-c2ccc(F)cc2)cc1	–	–	–	–	–	–
COc1ccc(-n2sc3ccc(F)cc3c2=O)cc1	–	50	–	·	–	?
O=C(/C=C/c1ccc(-c2cccc([N+](=O)[O-])c2)o1)N1CCOCC1	–	86	–	·	–	–
CCCC(=O)Nc1ccc(NC(=O)c2ccccn2)cn1	–	–	–	–	39	–
Cc1cccc(-c2nc3c(c(SCC(=O)N4CCOCC4)n2)Cc2c(CO)cnc(C)c2O3)c1	–	?	–	·	18	–
COc1cc(/C(C)=N/Nc2ccc(C(=O)O)cc2)cc(OC)c1OC	71	–	–	–	–	–
COc1cc(OC)c(/C=N/NC(=O)c2ccc(NC(C)=O)cc2)cc1Br	·	74	·	–	·	·
COc1ccc2[nH]cc(CCNC(=O)C3CCCCC3)c2c1	–	–	–	·	12	–
CCn1c(CNC(=O)c2ccco2)nnc1SCC(=O)Nc1ccccc1Cl	–	–	–	·	–	–
CC(C)CN(C(=O)c1ccc(N2CCCC2=O)cc1)c1c(N)n(Cc2ccccc2)c(=O)[nH]c1=O	–	–	–	·	26	–
COc1cc(C)c(NC(=S)NCCCN2CCOCC2)cc1OC	–	–	–	–	–	–
CC(C)(C)OC(=O)N1CCCC(C(=O)Nc2cccc(C(=O)N3CCCCC3)c2)C1 (centres undefined)	·	–	·	·	·	·
Cc1ccc(NC(=O)CN(C)C(=O)C(c2ccccc2)c2ccccc2)cc1	–	–	–	·	–	–
CC(C)CC(=NNC(=O)c1ccncc1)c1cc(Cl)ccc1O	·	–	·	·	·	·
O=C(CC12CC3CC(CC(Br)(C3)C1)C2)NC1CCCC1	–	–	–	·	12	–
Nc1nc(N=Nc2ccc(O)cc2)cc(=O)[nH]1	·	–	·	·	·	·
CC(=O)C[C@H](O)CC(=O)[C@@H]1OC(=O)[C@H](C)C/C=C\Cc2ccccc21	–	–	–	·	+	–
Cc1cc(C)cc(NC(=O)COC(=O)CCn2c(C)csc2=O)c1	–	–	–	·	–	–
SMILES	GRK2 aptamer HTS	DSG3 Ab inh	VLA-4 inh	PKD1 inh	LANA-H2A inh	HDAC3 inhib
COC(=O)c1cc(NC(=O)c2cc3ccccc3o2)cc(C(=O)OC)c1	–	–	–	·	16.4	–
CCOC(=O)C1=C(CCc2ccccc2)NC(=O)NC1c1ccc(C#N)cc1 (centres undefined)	–	–	–	·	–	–
COc1ccc(OC)c(NC(=O)CC2(CC(=O)O)CCCC2)c1	–	–	–	·	19	–
COc1ccc(OCc2cc(C(=O)N3CCN(CC4CC4)CC3)no2)c(Cl)c1	–	–	–	·	26	–
O=C(Nc1ccon1)c1sc2cc(Cl)ccc2c1Cl	–	–	–	·	–	–
CC(C)CN(C(=O)c1ccco1)C1CCS(=O)(=O)C1 (centres undefined)	–	–	–	·	–	–
Cc1sc2ncn(CC(=O)N3CCC(C(N)=O)CC3)c(=O)c2c1S(=O)(=O)N1CCOCC1	–	·	–	·	–	–
CN(CCOc1ccc(Cl)cc1)C(=O)CN1C(=O)NC2(CCCC2)C1=O	–	–	–	·	–	–
Cc1ccc(N2C(=O)N(CC(=O)Nc3ccc(C)c(C)c3[N+](=O)[O-])C(=O)C2C)cc1 (centres undefined)	–	–	–	–	130	–
Cc1nn(-c2ccccc2)c(N)c1Sc1ccc([N+](=O)[O-])cc1	–	–	–	–	–	–
CCOc1ccc(C(=O)NNC(=O)CNC(=O)c2ccc(C)s2)cc1OC	–	·	–	·	–	–
Fc1cccc(NC(=S)NCCN2CCOCC2)c1	–	–	–	–	–	–
O=C(O)c1ccc(Cl)c(S(=O)(=O)Nc2ccccc2Cc2ccccc2)c1	–	–	–	·	–	–
COc1ccc(CNC(=O)c2ccc(S(=O)(=O)N3CCOCC3)cc2)cc1	·	–	·	·	·	·
COc1ccc2c(CC(=O)N3CCN(S(=O)(=O)c4ccc(F)cc4)CC3)coc2c1	–	–	–	·	–	–
O=C(Nc1cccc(Cl)c1)C1=CC=CN2CCS(=O)(=O)N=C12	–	–	–	·	–	–
Cc1cc(=O)oc2cc(OCC(=O)OCC(=O)Nc3ccccc3Br)ccc12	–	71	–	·	–	–
Cc1ccccc1NC(=O)CN1C(=O)COc2ccc(S(=O)(=O)N3CCCC3)cc21	–	–	–	·	14	–
COc1ccc2[nH]c3nc(SCC(=O)NNC(=O)c4ccc(OC)c(OC)c4)nnc3c2c1	–	15	–	–	–	–
CC(=O)N1CCc2c(sc(NC(=O)CCS(=O)(=O)c3ccccc3)c2C(N)=O)C1	–	–	–	·	33	–
COc1ccccc1Oc1c(C)oc2cc(OC(=O)c3ccco3)ccc2c1=O	–	–	–	–	–	–
O=C(O)C1Nc2c(Cl)cc(Cl)cc2C2C=CCC12 (centres undefined)	72	–	–	·	–	–
Cc1ccc(C)c(NC(=O)c2cc3ccccn3n2)c1	–	–	–	–	–	–
CCN1CCN(C(=O)c2ccc(Cl)c(S(=O)(=O)N(C)c3ccccc3)c2)CC1	–	–	–	·	–	–
COCc1ccc(C(=O)Nc2cccc(S(=O)(=O)N(C)c3ccccc3)c2)cc1	–	28	–	·	–	–
SMILES	GRK2 aptamer HTS	DSG3 Ab inh	VLA-4 inh	PKD1 inh	LANA-H2A inh	HDAC3 inhib
Cc1cc(C)n2nc[n+](C)c2n1	–	–	–	–	19	–
COCCN(CC(=O)Nc1cccc(C)c1)S(=O)(=O)c1ccc(S(=O)(=O)N2CCCC2)cc1	–	-25	–	–	–	–
COCCCNc1nc(N)c([N+](=O)[O-])c(N2CCCCCC2)n1	–	–	–	·	–	–
O=C(/C=C/c1cccc([N+](=O)[O-])c1)N1CCOCC1	–	–	–	–	–	–
COCCNC(=O)NC(=O)CN1CCCc2ccccc21	–	–	–	–	16	–
COCCNC(=O)CSc1ncnc2sc(-c3ccccc3)cc12	–	102.7	–	–	–	–
C#CCN(C(=O)C1CCC(=O)N(CCc2cccc(F)c2)C1)C1CCCCC1 (centres undefined)	·	–	·	·	·	·
